# Measured values as given in PubChem BioAssay.
# The source made the active and inactive calls.
# How the values were obtained:
# [1] = test system: Plasmodium falciparum Sir2 (PF13_0152, Sir2A); assay: pfSir2 binders on small-molecule microarrays, primary screen, biochemical, small-molecule microarray, 635 nm fluorescence (AID 1098); settings: small-molecule microarray binding, fluorescence 635 nm; higher = more signal;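 note: score merges spot fluorescence intensity with its signal-to-noise ratio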
# [2] = small-molecule microarray binders of probe aDKK1, primary screen, biochemical, biotinylated probe, 635/667 nm fluorescence (AID 1099); settings: higher = more signal;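 note: score merges 667nm spot fluorescence with signal to noise across triplicate slides; reference of the scale not given here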
# [3] = small-molecule microarray binders of probe aCHRDL2, primary screen, biochemical, biotinylated probe, 635/667 nm fluorescence (AID 1100); settings: higher = more signal
# [4] = splicing luciferase reporter signal modulators, primary screen, spliceosome inhibition project, cell-based, HEK293, splice +/- reporter (AID 1101); settings: luminescence, 24 h, higher = more signal, called active from +8 up or from −8 down;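 note: HEK293 cells carrying a splicing-competent luciferase reporter gene; test concentration not given here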
# [5] = target: Fibroblast growth factor 10 (Homo sapiens) (UniProt O15520); assay: FGF10 binders on small-molecule microarrays, primary screen, biochemical, small-molecule microarray, 635 nm fluorescence (AID 1102); settings: FGF10 binding, fluorescence 635 nm, higher = more signal
# [6] = test system: glycogen synthase kinase-3 (GSK3A per assay name; protocol says GSK3B); assay: GSK3 binders on small-molecule microarrays, primary screen, biochemical, small-molecule microarray, 635 nm fluorescence, GSK3A (AID 1103); settings: small-molecule microarray binding, fluorescence 635 nm; higher = more signal; note: the record names both GSK3A and GSK3B
# [7] = target: Epidermal growth factor receptor (Homo sapiens) (UniProt P00533); assay: EGFR binders on small-molecule microarrays, primary screen, biochemical, small-molecule microarray, 635 nm fluorescence (AID 1104); settings: EGFR binding, higher = more signal;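 note: score merges 667 nm emission intensity with spot signal to noise over triplicate slides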
# [8] = target: Follistatin-related protein 3 (Homo sapiens) (UniProt O95633); assay: FSTL3 binders on small-molecule microarrays, primary screen, biochemical, small-molecule microarray, 635 nm fluorescence (AID 1105); settings: FSTL3 binding, higher = more signal;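 note: score merges emission near 667 nm and signal to noise per printed spot across three slides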
# [9] = target: Dickkopf-related protein 1 (Homo sapiens) (UniProt O94907); assay: DKK1 binders on small-molecule microarrays, primary screen, biochemical, small-molecule microarray, 635 nm fluorescence scan (AID 1106); settings: DKK1 binding, higher = more signal;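 note: score merges emission near 667 nm with signal to noise over three replicate slides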
# [10] = test system: Inhibin beta A chain (activin A); assay: INHBA (activin A) binders on microarrays, primary screen, biochemical, small-molecule microarray, 635 nm fluorescence scan (AID 1107); settings: small-molecule microarray binding, higher = more signal;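 note: mouse activin A protein probed at 4.33 µg/mL on printed slides; score merges bound-protein fluorescence near 667 nm with spot signal-to-noise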
# Sequence of Follistatin-related protein 3 (Homo sapiens) (O95633 whole entry, looked up): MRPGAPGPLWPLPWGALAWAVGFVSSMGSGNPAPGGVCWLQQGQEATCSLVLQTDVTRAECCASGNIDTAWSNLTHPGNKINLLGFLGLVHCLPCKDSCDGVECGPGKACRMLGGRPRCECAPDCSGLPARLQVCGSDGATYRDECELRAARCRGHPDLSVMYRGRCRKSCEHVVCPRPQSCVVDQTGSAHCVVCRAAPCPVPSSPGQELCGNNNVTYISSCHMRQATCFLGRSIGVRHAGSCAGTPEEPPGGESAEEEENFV
# Sequence of Epidermal growth factor receptor (Homo sapiens) (P00533 whole entry, looked up): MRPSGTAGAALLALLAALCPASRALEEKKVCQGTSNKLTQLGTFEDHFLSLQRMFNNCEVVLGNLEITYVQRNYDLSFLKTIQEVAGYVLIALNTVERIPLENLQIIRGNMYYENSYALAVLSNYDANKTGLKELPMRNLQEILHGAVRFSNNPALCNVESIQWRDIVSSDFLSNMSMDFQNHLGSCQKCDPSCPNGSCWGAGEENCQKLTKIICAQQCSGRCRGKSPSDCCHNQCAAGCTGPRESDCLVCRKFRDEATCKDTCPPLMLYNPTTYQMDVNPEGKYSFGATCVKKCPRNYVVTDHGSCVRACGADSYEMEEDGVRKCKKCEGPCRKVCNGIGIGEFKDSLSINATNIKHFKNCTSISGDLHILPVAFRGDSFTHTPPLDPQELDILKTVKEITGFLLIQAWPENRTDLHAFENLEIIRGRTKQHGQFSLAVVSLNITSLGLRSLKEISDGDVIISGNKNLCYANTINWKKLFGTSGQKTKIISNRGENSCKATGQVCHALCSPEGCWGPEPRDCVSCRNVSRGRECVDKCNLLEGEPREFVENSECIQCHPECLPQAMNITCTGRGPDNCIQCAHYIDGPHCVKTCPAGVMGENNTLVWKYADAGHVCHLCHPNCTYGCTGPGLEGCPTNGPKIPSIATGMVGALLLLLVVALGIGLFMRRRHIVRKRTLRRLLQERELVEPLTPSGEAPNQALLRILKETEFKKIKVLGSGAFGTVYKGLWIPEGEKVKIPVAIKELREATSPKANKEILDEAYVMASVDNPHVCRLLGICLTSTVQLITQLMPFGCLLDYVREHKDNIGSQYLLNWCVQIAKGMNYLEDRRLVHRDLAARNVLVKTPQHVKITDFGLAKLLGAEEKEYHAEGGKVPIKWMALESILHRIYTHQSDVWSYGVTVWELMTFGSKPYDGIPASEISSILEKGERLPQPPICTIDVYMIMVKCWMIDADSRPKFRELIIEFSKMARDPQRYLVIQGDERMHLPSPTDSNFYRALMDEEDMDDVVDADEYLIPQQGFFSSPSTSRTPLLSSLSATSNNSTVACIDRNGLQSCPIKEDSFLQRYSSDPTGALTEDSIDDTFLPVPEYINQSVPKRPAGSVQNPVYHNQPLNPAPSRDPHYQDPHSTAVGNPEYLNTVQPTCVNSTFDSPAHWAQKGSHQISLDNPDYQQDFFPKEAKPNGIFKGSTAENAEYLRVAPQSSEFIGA
# Sequence of Dickkopf-related protein 1 (Homo sapiens) (O94907 whole entry, looked up): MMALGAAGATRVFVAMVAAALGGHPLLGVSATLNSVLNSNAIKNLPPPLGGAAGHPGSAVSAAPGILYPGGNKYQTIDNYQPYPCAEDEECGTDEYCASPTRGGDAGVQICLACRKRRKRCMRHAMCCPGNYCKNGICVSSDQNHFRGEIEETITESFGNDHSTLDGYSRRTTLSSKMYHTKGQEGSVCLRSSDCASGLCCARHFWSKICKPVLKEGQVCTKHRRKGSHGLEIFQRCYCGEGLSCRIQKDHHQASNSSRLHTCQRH
# Sequence of Fibroblast growth factor 10 (Homo sapiens) (O15520 whole entry, looked up): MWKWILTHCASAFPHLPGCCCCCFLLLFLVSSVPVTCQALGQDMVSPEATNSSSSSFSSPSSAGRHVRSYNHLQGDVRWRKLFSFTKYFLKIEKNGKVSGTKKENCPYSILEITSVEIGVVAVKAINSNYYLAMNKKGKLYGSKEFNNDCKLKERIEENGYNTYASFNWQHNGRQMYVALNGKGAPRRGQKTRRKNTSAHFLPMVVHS
SMILES,composite z-score [1],composite z-score [2],composite z-score [3],z-score [4],composite z-score [5],composite z-score [6],composite z-score [7],composite z-score [8],composite z-score [9],composite z-score [10]
O=C1O[C@@H](c2ccccc2)[C@@H](c2ccccc2)N2[C@@H](c3ccccc3OCCO)[C@]3(C(=O)Nc4ccc(C#CC5(O)CCCCCC5)cc43)[C@@H](C(=O)Nc3nc4ccccc4s3)[C@H]12,1.04,-0.0444,-0.0735,0.554 (inactive),0.68,1.25,0.369,0.996,0.28,0.251
CC1CC/C=C\[C@H]2OC34C=CCN(Cc5ccccc5)C(=O)[C@H]3N(CCCCCO)C(=O)[C@@H]4C2C(=O)O1 (stereo not given in full),-0.0545,-0.425,0.144,0.537 (inactive),-0.423,-1.42,-0.713,-1.19,-0.892,-0.0407
CC=CC(O)C1C=CC2C(=O)N(c3ccccc3)C(=O)C2N1Nc1ccc(C(C)C)cc1 (stereo not given),0.534,0.75,0.973,-0.235 (inactive),0.878,1.24,0.122,1.3,0.14,0.841
C=CC(COC(C)=O)NS(=O)(=O)c1ccc(Br)cc1 (stereo not given),0.669,-0.461,-0.501,0.217 (inactive),0.632,0.903,0.642,1.01,0.684,0.12
CCOC(=O)[C@H]1C[C@H]2O[C@@]23C[C@H]1C(=O)N1CCCC1[C@@H]3O[Si](C)(C)C(C)(C)C (stereo not given in full),-0.169,-0.199,-0.528,0.376 (inactive),0.476,-0.445,-0.694,-0.198,0.0691,0.198
CC(C)C(=C=CC[C@H](O)c1ccccc1OCCO)C[C@H](O)c1ccccn1,1.62,0.0012,-0.203,-0.705 (inactive),0.764,0.559,-0.536,-0.0639,-0.0832,0.407
COCCOC(=O)N1C(=O)[C@@]2(c3cc(C#CCC(C(=O)OC)C(=O)OC)ccc31)[C@H](c1ccccc1OCCO)N1[C@H](c3ccccc3)[C@H](c3ccccc3)OC(=O)[C@H]1[C@@H]2C(N)=O,1.38,0.152,0.188,-5.03 (inactive),1.22,1.31,0.249,1.13,0.451,0.0274
CCCCCCc1nc(CCCc2cc3c(c(CCCCCC)n2)[Si](C(C)C)(C(C)C)OC3)cc2c1[Si](C(C)C)(C(C)C)OC2,-0.432,-0.33,-0.138,0.775 (inactive),-0.408,-0.242,-0.0687,-0.176,0.279,1.49
[N-]=[N+]=NCc1ccccc1[C@@H]1OC(c2ccc(OCCCO)cc2)=N[C@]1(Cc1ccccc1)C(=O)N1CCCCC1,1.36,0.792,0.63,-0.276 (inactive),1.32,1.18,-0.167,0.584,0.118,0.407
[N-]=[N+]=NCc1ccccc1C[C@]1(C(=O)NCC(O)CO)N=C(c2ccc(OCCCO)cc2)O[C@H]1c1ccccc1N=[N+]=[N-] (stereo not given in full),0.3,1.38,1.1,-1.58 (inactive),0.0684,0.091,-0.166,-0.318,-0.894,0.967
O=C(CS)NCCCCCCNC(=O)[C@H]1C[C@H]2C(=O)NCC(=O)N2[C@H]1c1ccc(O)cc1,0.576,-0.213,0.694,-0.295 (inactive),-0.175,-0.607,-0.606,-0.46,0.22,-0.58
CCC[C@@H]1C=C(C(=O)O)[C@H](c2ccc(C)cc2)N1S(=O)(=O)c1ccc(C)cc1,0.706,0.36,0.817,1.04 (inactive),0.74,0.415,-0.278,0.192,-0.435,0.71
CC(C)c1ccc(NN2C(C(O)c3cccc(O)c3)C=CC3C(=O)N(c4ccccc4)C(=O)C32)cc1 (stereo not given),0.996,0.808,0.835,0.689 (inactive),1.39,1.27,0.373,1.05,-0.0143,-0.251
CCCCCCCCCCC(O)C1C=CC2C(=O)N(Cc3ccccc3)C(=O)C2N1n1cnnc1 (stereo not given),0.724,0.897,0.739,-0.47 (inactive),-0.262,0.08,-0.384,-0.351,-0.906,1.23
O=C1O[C@@H](c2ccccc2)[C@@H](c2ccccc2)N2[C@@H](c3ccc(O)cc3)[C@]3(C(=O)Nc4ccc(C#CC5(O)CCCCCC5)cc43)[C@@H](C(=O)N3CCCCCCC3)[C@H]12,1.99,2.61,1.26,-0.612 (inactive),1.51,1.38,1.83,1.53,2.49,1.86
CCCCCN1CC=CC23O[C@@H]4/C=C\CCCOC(=O)C4[C@H]2C(=O)N(CCCCCCO)[C@@H]3C1=O (stereo not given in full),1.43,-0.231,0.139,-3.07 (inactive),-0.894,0.233,-0.0633,-0.0242,-1.22,1.26
